Compound activity from PubChem.
aSyn UTR act – Activators via SNCA 5'UTR binding, MLPCN. alpha-synuclein 5'UTR reporter, activators screen. activity score, % (tested at 7.5 µM), hits read low. hit rate 7.1% among 300,000. AID 1814; in the data active means activity score below about -60%
Active calls of the source: *. These entries were drawn from the full list.

SMILES | aSyn UTR act
O=c1cc(-c2ccc(F)cc2)oc2ccccc12 | -97*
Cc1nn(C)c(C)c1C(C)NC(=O)c1cc(COc2ccc(F)c(F)c2)on1 (centres undefined) | -68*
CC(=Nc1ccccc1)C1=C(O)CSC1=O | -95*
CC(C(=O)N(C)C1CCS(=O)(=O)C1)N1C(=O)/C(=C/c2cccs2)SC1=S (centres undefined) | -83*
CC(=O)N1CCc2cc(N=NC3=C(O)CC(C)(C)CC3=O)ccc21 | -95*
O=C(Nc1ccc(Cl)cc1)c1csc(Cc2ccccc2)n1 | -72*
O=C(C#Cc1ccccc1)NCc1ccccc1F | -70*
COc1ccc(C2=C(C=O)Cc3ccccc3O2)cc1 | 98
Cn1c(=O)[nH]c2cc3ccccc3cc21 | 62
O=C(OCC(=O)N1CCOCC1)c1ccccc1Cc1ccccc1 | -183*
CCN(CC)CCn1c(=O)n(-c2ccc(Cl)cc2)c(=O)c2c3c(sc21)CN(C)CC3 | -66*
C/C(=N\Nc1cccc(C(F)(F)F)c1)c1ccc(O)cc1 | -76*
CN1C(=O)CSc2ccc(NC(=O)Nc3ccccn3)cc21 | -116*
CCNc1ccc(Br)cc(C(=O)/C=C/c2ccccc2Cl)c1=O | -68*
Cc1nc2ccccc2c(=O)n1/N=C/c1ccccc1F | -101*
O=C(Nc1ccc(N2CCOCC2)c(Cl)c1)c1ccccc1F | -172*
Cc1cc(Cl)c2oc(C(=O)N3CCN(c4cccc(C)n4)CC3)c(C)c2c1 | -127*
Cn1c(NC(=S)Nc2ccccc2)nc2ccccc21 | -99*
O=C(Nc1ccc2c(c1)CCC2)c1ccc(Br)o1 | -157*
O=C(Nc1ccc(-n2cc(Br)cn2)cc1)c1ccncc1 | -68*
CCOc1ccc(N(CC(=O)Nc2cccc(C)c2)S(C)(=O)=O)cc1 | -86*
O=C(/C=C/Nc1ccccc1)c1ccc(Oc2ncccn2)cc1 | -244*
Cc1ccc(C(=O)COc2ccccc2N2C(=O)c3ccccc3C2=O)cc1 | -127*
Clc1nc2ccccc2cc1-c1nnn(-c2ccccc2)n1 | -160*
Cc1cc(C(=O)N/N=C/c2cc(Br)ccc2OC(=O)c2ccccc2Cl)n[nH]1 | 58
SMILES | aSyn UTR act
Cc1ccc(NC(=O)CCc2c(C)nn(-c3ccc(N4CCCCC4)nn3)c2C)cc1F | -85*
Cc1ccc(S(=O)(=O)c2nc(S(=O)(=O)c3ccc(C)cc3)c(N3CCN(CCO)CC3)s2)cc1 | -64*
CCOc1cc(CNc2ccc3c(c2)OCCO3)cc(Br)c1OC | 95
O=C(c1noc2c1CCc1ccccc1-2)N1CCOCC1 | -72*
COCCn1c(C)cc(C(=O)COC(=O)c2cncc(Br)c2)c1C | -121*
COc1ccc(C(=O)Nc2cc(OC)nc(OC)n2)cc1 | -125*
COc1cc(/C=C(\C#N)c2nc3ccccc3[nH]2)cc(OC)c1O | -99*
Oc1ccc2ccccc2c1C=Nc1ccccc1-c1nc2ccccc2[nH]1 | -79*
Clc1ccc(N2CCN(/N=C/c3cccnc3)CC2)cc1 | -67*
CCc1nnc(NC(=O)c2cc(-c3ccccc3)nn2-c2ccccc2)s1 | -165*
CCc1ccc(C(=O)Nc2nc3ccccc3[nH]2)cc1 | 88
CCN(CC)S(=O)(=O)c1ccc2c(c1)C(=NO)c1cc(S(=O)(=O)N(CC)CC)ccc1-2 | 115
Cn1c(NC(=O)/C=C\c2ccccc2)cc(=O)n(C)c1=O | -137*
S=C(c1ccc(-c2ccc(Br)cc2)o1)N1CCCCC1 | -201*
C/C=C/COC(=O)c1[nH]c2c(c1C)C(=O)CC(c1ccco1)C2 (centres undefined) | 67
O=c1nc2sc3ccccc3n2c(=O)n1-c1cccc(Cl)c1 | -169*
BrC(=C\c1ccccc1)/C=N/N1CCN(c2ccccn2)CC1 | -70*
COC(=O)N/N=C\c1ccc(OC/C=C/c2ccccc2)cc1 | -95*
CCCc1ccc(-c2cc(C(=O)NC3=NCCS3)c3ccccc3n2)cc1 | -191*
Cc1ccc2c3c(cccc13)-c1ccccc1C2=O | -111*
COc1ccc2c(c1)C(=NO)c1cc(OC)ccc1-2 | -83*
O=C(NCCc1c[nH]c2ccccc12)c1ccc(F)cc1F | -145*
Cc1ccc2c(CC(=O)N3CCc4ccccc43)coc2c1 | -161*
Cc1nn(-c2ccccc2)c(N)c1N=Nc1ccc(Cl)cc1 | -175*
O=C(NNC(=O)c1cc2ccccc2oc1=O)c1ccccc1 | -108*
SMILES | aSyn UTR act
N#C/C(=C/c1ccc([N+](=O)[O-])cc1)C(=O)Nc1ccccc1O | -134*
COc1ccc(NC(=O)C2Cc3ccccc3O/C2=N\O)cc1 (centres undefined) | -82*
CN1/C(=C\C=C2/C(=O)Oc3ccccc3C2=O)C(C)(C)c2ccccc21 | -123*
O=C(CCc1ccccc1)Nc1nc2c(F)cc(F)cc2s1 | -99*
N#C/C(=N\Nc1ccc(Cl)cc1)C(=N)N1CCCCCC1 | -133*
CSc1nc2ccc(NC(=O)C3CCCO3)cc2s1 (centres undefined) | -125*
Cc1nnc(CN(C)C(=O)c2cc(COc3ccc(F)cc3Cl)on2)o1 | -100*
Cn1ccsc1=NC(=O)c1ccc(S(C)(=O)=O)cc1 | -62*
CSc1ccccc1OCc1cc(C(=O)N2CCCC(C)C2)no1 (centres undefined) | -134*
CCCCSc1nsc(NC(C)=O)n1 | -135*
Cc1cc2ccc3ccccc3c2cc1CN(C)C | -76*
CCn1c(SCc2nc3ccccc3s2)nnc1-c1ccccc1 | -117*
O=C1NC(c2ccccn2)Nc2sc3c(c21)CCC3 (centres undefined) | -124*
Cc1ccc2c(c1C)NC(=O)CC(c1ccccc1O)=N2 | -83*
Cc1ccc(Oc2ccc(Cl)cc2N)cc1 | -85*
CC(=O)Nc1cccc(NC(=S)Nc2cccc3ccccc23)c1 | -116*
Cc1c(C(=O)Nc2ccc3c(c2)OCO3)oc2ccccc12 | -137*
NC(=O)c1c(NC(=O)c2ccncc2)sc2c1CCCC2 | -121*
CC(C)c1ccc(NC(=O)Nc2cnccn2)cc1 | -212*
Cc1cc(C)n2ncc(/C(N)=N/OC(=O)c3ccccc3F)c2n1 | -100*
CC(=O)Nc1ccc(/C(C)=N\NC(=O)c2ccc(-c3ccccc3)cc2)cc1 | 96
CN(C)c1ccc(/C=C(/C#N)C(=O)NCc2ccccc2)o1 | -96*
CCc1ccc(OCC(=O)Nc2ncn[nH]2)cc1 | -87*
COc1ccccc1OCCCOc1ccc(C)cc1Br | -139*
CC(C)c1ccc(NCCC(=O)c2cccs2)cc1 | -217*
SMILES | aSyn UTR act
O=C(Nc1ccc2ccccc2c1)c1cnccn1 | -129*
Cc1ccccc1NC(=O)Nc1ccc(C(F)(F)F)cc1 | -100*
CCN(CC)c1ccc(C(=O)Nc2ccccc2)cc1[N+](=O)[O-] | -151*
COc1ccc(/C=N/Nc2cc(C)nc3ccc(Br)cc23)cc1 | 100
O=[N+]([O-])c1ccccc1N/N=C\c1ccccc1F | -165*
Brc1cc2c(cc1/C=N/Nc1nc3ccccc3s1)OCO2 | -117*
CC(C)/C=N/Nc1nc(-c2ccc(Br)cc2)cs1 | -141*
Cc1ccc(C(=O)/C=C/c2ccccc2[N+](=O)[O-])cc1 | -173*
Cc1ccc(NC(=S)N=Nc2c(O)n(C)c3ccc(S(=O)(=O)N4CCOCC4)cc23)cc1C | 77
COc1cccc(/C=N/Nc2ncccc2[N+](=O)[O-])c1OC | 92
Nc1nccc(/C=C/c2ccc(Cl)cc2)n1 | -112*
COc1cccc(NC(=O)c2cnc(SCC(=O)NCc3ccc4c(c3)OCO4)n(C)c2=O)c1 | -82*
Fc1ccccc1Nc1n[nH]c(=S)s1 | -64*
CC(C)(C)c1ccc(-c2cc(C(=O)NNC(=O)Nc3ccccc3)c3ccccc3n2)cc1 | -124*
